Measurements published in the supplement of paper PMC9694430.
Where a name gives a salt, the structure may show the parent alone.

Tested on: LOC_OS01G60700-cb002
Assay: thermal shift delta Tm vs DMSO control; higher = stronger stabilization (binding)
Conditions: 12.5 µM; protein concentration 2 µM
How it was run: (§1)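 Thermal shift values come from differential scanning fluorimetry on purified rice kinase domains made in E. coli, with melting temperatures obtained from Boltzmann fits. Samples of 19.5 μl held 2 μM kinase, 100 mM potassium phosphate pH 7.5, 150 mM NaCl, 10% glycerol, 5 × SYPRO Orange and compound in DMSO, and were heated from 25°C to 95°C at 0.05°C/s. Each shift is a triplicate mean relative to the DMSO-only protein sample.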
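Also: purified Escherichia coli-expressed rice kinase domain construct.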

Row | Compound | thermal shift delta Tm
1 | Cc1cnc(Nc2ccc(OCCN3CCCC3)cc2)nc1Nc1cccc(S(=O)(=O)NC(C)(C)C)c1 | 0.56 °C
2 | CN1CCN(CCOc2cc(OC3CCOCC3)c3c(Nc4c(Cl)ccc5c4OCO5)ncnc3c2)CC1 [Saracatinib (AZD0530)] | 1.11 °C
3 | Cn1cc(-c2ccc(F)c(C(F)(F)F)c2)nc1C1CCN(c2ncnc3[nH]ncc23)CC1 | 0.96 °C
4 | O=C(O)c1ccc2c(c1)nc(Nc1cccc(Cl)c1)c1ccncc12 [Silmitasertib (CX-4945)] | 1.42 °C
5 | Cn1c(=O)c(F)c(Nc2ccc(I)cc2F)c2c(=O)n(C[C@@H](O)CO)cnc21 | 1.02 °C
6 | O=C(NC[C@H](O)CO)c1ccncc1Nc1ccc(I)cc1F | 0.44 °C
7 | COc1c(C)c(C(=O)c2ccc(N)c(C(=O)O)c2)n2ccccc12 | 1.12 °C
8 | COc1cc(N2CCC(N)CC2)ccc1Nc1ncc(Cl)c(-c2c[nH]c3ccccc23)n1 | 2.23 °C
9 | C=CC(=O)Nc1ccc2ncnc(Nc3ccc(OCc4cccc(F)c4)c(Cl)c3)c2c1 | 1.59 °C
10 | CCS(=O)(=O)N1CCN(c2ccc(Nc3ncc(C(N)=O)c(NC4CC4)n3)cc2)CC1 | 1.4 °C
11 | O=C1c2ccc(Nc3ccc(F)cc3F)cc2CCc2ccc(OC[C@H](O)CO)cc21 [Skepinone-L] | 0.79 °C
12 | CCN1C(=O)CNc2ncc(-c3ccc(-c4nc[nH]n4)nc3C)nc21 | 0.53 °C
13 | Cc1ccc(CNc2ncnc3ccc(-c4ccc(CO)o4)cc23)o1 | 0.78 °C
14 | CCc1cncnc1N1CCN(Cc2nc3ccc(C(F)(F)F)cc3[nH]2)CC1 | 0.72 °C
15 | Cc1cc(CN2CCN(c3c(Br)cnc4nc(-c5ccc(N6CCN(C)CC6)cc5)[nH]c34)CC2)no1 | 0.17 °C
16 | Cc1nc(-c2cn3c(n2)-c2ccc(-c4cnn(C(C)(C)C(N)=O)c4)cc2OCC3)n(C(C)C)n1 [Taselisib (GDC 0032)] | 0.46 °C
17 | Cc1ccc(NC(=O)c2ccc(CN3CCN(C)CC3)cc2)cc1Nc1nccc(-c2cccnc2)n1 [Imatinib Mesylate (STI571)] | 0.7 °C
18 | O=c1cc(N2CCOCC2)oc2c(-c3ccccc3)cccc12 | 1.31 °C
19 | Nc1ncccc1-c1nc2ccc(-c3ccccc3)nc2n1-c1ccc(C2(N)CCC2)cc1 [Miransertib (ARQ 092) HCl] | -0.42 °C

Row | Compound | thermal shift delta Tm
20 | CNS(=O)(=O)C[C@H]1CC[C@H](N(C)c2[nH]cnc3nccc2-3)CC1 [Oclacitinib] | 1.12 °C
21 | N#Cc1ccc2[nH]c(O)c(-c3ccc(CN4CCOCC4)cn3)c2c1 | 1.33 °C
22 | C[C@]1(O)C[C@@H](c2nc(-c3ccc4ccc(-c5ccccc5)nc4c3)c3c(N)nccn32)C1 [Linsitinib (OSI-906)] | 1.07 °C
23 | CN1CCC(COc2cnc(-c3cccc(Cn4nc(-c5cccc(C#N)c5)ccc4=O)c3)nc2)CC1 | 0.62 °C
24 | CC(C)(C)c1nc(-c2ccc(NC(=O)Nc3cccc(C(F)(F)F)c3)c3ccccc23)c2c(N)nccn12 [kira6] | 0.03 °C
25 | Oc1c(F)cc(-c2cnccc2-c2ccc(N3CCOCC3)cc2)cc1F | 0.34 °C
26 | CC(C)[C@H](CO)Nc1nc(Nc2cccc(Cl)c2)c2ncn(C(C)C)c2n1 [Purvalanol A] | 0.1 °C
27 | CNC(=O)c1cc(Oc2ccc(NC(=O)Nc3ccc(Cl)c(C(F)(F)F)c3)cc2)ccn1 [Sorafenib] | 0.58 °C
28 | O=c1cc(-c2cccc3c2Sc2ccccc2S3)oc(N2CCOCC2)c1 | 0.76 °C
29 | N#Cc1c(Oc2ccc(F)c(NC(=O)Cc3cccc(C(F)(F)F)c3)c2)ccc2nc(NC(=O)C3CC3)sc12 | 1.86 °C
30 | CC[C@@](C)(Nc1ccnc(-c2c[nH]c3ncccc23)n1)C(=O)NCC(F)(F)F [Decernotinib (VX-509)] | 0.67 °C
31 | CCNC(=O)Nc1ccc(-c2nc3c(c(N4CCOC[C@@H]4C)n2)CCN(C2COC2)C3)cc1 | 0.42 °C
32 | COc1cc(OC)cc(N(CCNC(C)C)c2ccc3ncc(-c4cnn(C)c4)nc3c2)c1 | 0.12 °C
33 | C[C@@]1(C(=O)Nc2ccc(F)nc2)CCCN1c1nc(Nc2cc(C3CC3)n[nH]2)c2cccn2n1 | 0.85 °C
34 | O=C1CCc2c(Oc3ccc4c(c3)[C@@H]3[C@H](O4)[C@H]3c3nc4cc(C(F)(F)F)ccc4[nH]3)ccnc2N1 [Lifirafenib (BGB-283)] | 1.67 °C
35 | O=C1Nc2ccc(CN3C(=O)CSC3=O)cc2/C1=C/c1cc(CN2CCOCC2)c[nH]1 | 0.05 °C
36 | CN(c1ccccc1CNc1nc(Nc2ccc3c(c2)CC(=O)N3)ncc1C(F)(F)F)S(C)(=O)=O | 1.26 °C
37 | Cc1nc(N)sc1-c1ccnc(Nc2ccc(N3CCOCC3)cc2)n1 | 0.88 °C

Tested on: LOC_OS01G63280-cb003
Assay: as above
Conditions: 12.5 µM; protein concentration 2 µM
How it was run: as §1

Row | Compound | thermal shift delta Tm
38 | Cc1cnc(Nc2ccc(OCCN3CCCC3)cc2)nc1Nc1cccc(S(=O)(=O)NC(C)(C)C)c1 | 0.21 °C
39 | CN1CCN(CCOc2cc(OC3CCOCC3)c3c(Nc4c(Cl)ccc5c4OCO5)ncnc3c2)CC1 [Saracatinib (AZD0530)] | 0.03 °C
40 | Cn1cc(-c2ccc(F)c(C(F)(F)F)c2)nc1C1CCN(c2ncnc3[nH]ncc23)CC1 | -0.11 °C
41 | O=C(O)c1ccc2c(c1)nc(Nc1cccc(Cl)c1)c1ccncc12 [Silmitasertib (CX-4945)] | 1.39 °C
42 | Cn1c(=O)c(F)c(Nc2ccc(I)cc2F)c2c(=O)n(C[C@@H](O)CO)cnc21 | 0.11 °C
43 | O=C(NC[C@H](O)CO)c1ccncc1Nc1ccc(I)cc1F | 0.1 °C
44 | COc1c(C)c(C(=O)c2ccc(N)c(C(=O)O)c2)n2ccccc12 | -0.1 °C
45 | COc1cc(N2CCC(N)CC2)ccc1Nc1ncc(Cl)c(-c2c[nH]c3ccccc23)n1 | 0.87 °C
46 | C=CC(=O)Nc1ccc2ncnc(Nc3ccc(OCc4cccc(F)c4)c(Cl)c3)c2c1 | 0 °C
47 | CCS(=O)(=O)N1CCN(c2ccc(Nc3ncc(C(N)=O)c(NC4CC4)n3)cc2)CC1 | 1.68 °C
48 | O=C1c2ccc(Nc3ccc(F)cc3F)cc2CCc2ccc(OC[C@H](O)CO)cc21 [Skepinone-L] | 0.21 °C
49 | CCN1C(=O)CNc2ncc(-c3ccc(-c4nc[nH]n4)nc3C)nc21 | -0.65 °C
50 | Cc1ccc(CNc2ncnc3ccc(-c4ccc(CO)o4)cc23)o1 | 0.26 °C
51 | CCc1cncnc1N1CCN(Cc2nc3ccc(C(F)(F)F)cc3[nH]2)CC1 | 0.19 °C
52 | Cc1cc(CN2CCN(c3c(Br)cnc4nc(-c5ccc(N6CCN(C)CC6)cc5)[nH]c34)CC2)no1 | 0.23 °C
53 | Cc1nc(-c2cn3c(n2)-c2ccc(-c4cnn(C(C)(C)C(N)=O)c4)cc2OCC3)n(C(C)C)n1 [Taselisib (GDC 0032)] | 0.16 °C
54 | Cc1ccc(NC(=O)c2ccc(CN3CCN(C)CC3)cc2)cc1Nc1nccc(-c2cccnc2)n1 [Imatinib Mesylate (STI571)] | 0.06 °C
55 | O=c1cc(N2CCOCC2)oc2c(-c3ccccc3)cccc12 | 0.43 °C
56 | Nc1ncccc1-c1nc2ccc(-c3ccccc3)nc2n1-c1ccc(C2(N)CCC2)cc1 [Miransertib (ARQ 092) HCl] | -0.11 °C

Row | Compound | thermal shift delta Tm
57 | CNS(=O)(=O)C[C@H]1CC[C@H](N(C)c2[nH]cnc3nccc2-3)CC1 [Oclacitinib] | 2.6 °C
58 | N#Cc1ccc2[nH]c(O)c(-c3ccc(CN4CCOCC4)cn3)c2c1 | 0.3 °C
59 | C[C@]1(O)C[C@@H](c2nc(-c3ccc4ccc(-c5ccccc5)nc4c3)c3c(N)nccn32)C1 [Linsitinib (OSI-906)] | 2.13 °C
60 | CN1CCC(COc2cnc(-c3cccc(Cn4nc(-c5cccc(C#N)c5)ccc4=O)c3)nc2)CC1 | -0.13 °C
61 | CC(C)(C)c1nc(-c2ccc(NC(=O)Nc3cccc(C(F)(F)F)c3)c3ccccc23)c2c(N)nccn12 [kira6] | 14.6 °C
62 | Oc1c(F)cc(-c2cnccc2-c2ccc(N3CCOCC3)cc2)cc1F | 0.58 °C
63 | CC(C)[C@H](CO)Nc1nc(Nc2cccc(Cl)c2)c2ncn(C(C)C)c2n1 [Purvalanol A] | 0.46 °C
64 | CNC(=O)c1cc(Oc2ccc(NC(=O)Nc3ccc(Cl)c(C(F)(F)F)c3)cc2)ccn1 [Sorafenib] | 9.12 °C
65 | O=c1cc(-c2cccc3c2Sc2ccccc2S3)oc(N2CCOCC2)c1 | 0.32 °C
66 | N#Cc1c(Oc2ccc(F)c(NC(=O)Cc3cccc(C(F)(F)F)c3)c2)ccc2nc(NC(=O)C3CC3)sc12 | 0.73 °C
67 | CC[C@@](C)(Nc1ccnc(-c2c[nH]c3ncccc23)n1)C(=O)NCC(F)(F)F [Decernotinib (VX-509)] | 0.95 °C
68 | CCNC(=O)Nc1ccc(-c2nc3c(c(N4CCOC[C@@H]4C)n2)CCN(C2COC2)C3)cc1 | 0.65 °C
69 | COc1cc(OC)cc(N(CCNC(C)C)c2ccc3ncc(-c4cnn(C)c4)nc3c2)c1 | 0.43 °C
70 | C[C@@]1(C(=O)Nc2ccc(F)nc2)CCCN1c1nc(Nc2cc(C3CC3)n[nH]2)c2cccn2n1 | 0.6 °C
71 | O=C1CCc2c(Oc3ccc4c(c3)[C@@H]3[C@H](O4)[C@H]3c3nc4cc(C(F)(F)F)ccc4[nH]3)ccnc2N1 [Lifirafenib (BGB-283)] | 8.07 °C
72 | O=C1Nc2ccc(CN3C(=O)CSC3=O)cc2/C1=C/c1cc(CN2CCOCC2)c[nH]1 | 0.05 °C
73 | CN(c1ccccc1CNc1nc(Nc2ccc3c(c2)CC(=O)N3)ncc1C(F)(F)F)S(C)(=O)=O | 6.35 °C
74 | Cc1nc(N)sc1-c1ccnc(Nc2ccc(N3CCOCC3)cc2)n1 | 0.17 °C
